Measured values reported in PubChem BioAssay (NCATS).
Several values for one entry are separate records, joined by “and”; a condition that tells them apart may be missing. Equal values may be shown once. Inconclusive results are not listed. Some structures have more than one record in an assay (separate samples or runs), and their calls can disagree. Activity calls are given as the source filed them. Calls follow the shape of the dose curve; as a rule, active = well fitted curve in the direction sought with a large enough effect; inconclusive = small, poorly fitted or top-dose-only effect, or another doubt; inactive = no such curve, though single readings can be large; an effect the other way counts as inactive or inconclusive.

What was measured:
[1] = Primary qHTS for small molecule stabilizers of the endoplasmic reticulum resident proteome: Secreted ER Calcium Modulated Protein (SERCaMP) assay (AID 1508630)
Procedure, shortened: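 GLuc-SERCaMP-expressing SH-SY5Y cells, pretreated 16 h with compound, are challenged with thapsigargin to empty ER calcium stores; after 4 h, coelenterazine is added directly to the medium and luminescence is imaged.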

[2] = Primary qHTS for inhibitors of nuclear receptor binding SET domain protein 2 (NSD2) in an isogenic RCH-ACV NSD2 p.E1099K mutant (9B) (AID 1645876); also: nearly all actives have a fitted effect of over 70% in size; also: potency is read from the fitted curve at half-maximal effect
[3] = Primary qHTS for inhibitors of nuclear receptor binding SET domain protein 2 (NSD2) in an RCH-ACV wild type WT cells (2C) (AID 1645877); also: nearly all actives have a fitted effect of over 70% in size; also: potency is read from the fitted curve at half-maximal effect
[4] = biological target: Rap guanine nucleotide exchange factor 3 (Homo sapiens) (UniProt O95398); experiment: Confirmatory qHTS for antagonist of cAMP-regulated guanine nucleotide exchange factor 3 (EPAC1) (AID 1645880); also: potency is read from the fitted curve at half-maximal effect; nearly all actives have a fitted effect of over 55% in size
Procedure, shortened: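 Nucleotide exchange uses 100 nM EPAC1, 250 nM RAP1B-BODIPY-GDP and 50 uM GDP, with compounds in a concentration-titration series. After 5 min at room temperature, fluorescence (480 nm ex/540 nm em) is read every 5 min for 30 min. Data are normalized to control ATA and DMSO.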

Rap guanine nucleotide exchange factor 3 (Homo sapiens), sequence (O95398 whole entry, looked up): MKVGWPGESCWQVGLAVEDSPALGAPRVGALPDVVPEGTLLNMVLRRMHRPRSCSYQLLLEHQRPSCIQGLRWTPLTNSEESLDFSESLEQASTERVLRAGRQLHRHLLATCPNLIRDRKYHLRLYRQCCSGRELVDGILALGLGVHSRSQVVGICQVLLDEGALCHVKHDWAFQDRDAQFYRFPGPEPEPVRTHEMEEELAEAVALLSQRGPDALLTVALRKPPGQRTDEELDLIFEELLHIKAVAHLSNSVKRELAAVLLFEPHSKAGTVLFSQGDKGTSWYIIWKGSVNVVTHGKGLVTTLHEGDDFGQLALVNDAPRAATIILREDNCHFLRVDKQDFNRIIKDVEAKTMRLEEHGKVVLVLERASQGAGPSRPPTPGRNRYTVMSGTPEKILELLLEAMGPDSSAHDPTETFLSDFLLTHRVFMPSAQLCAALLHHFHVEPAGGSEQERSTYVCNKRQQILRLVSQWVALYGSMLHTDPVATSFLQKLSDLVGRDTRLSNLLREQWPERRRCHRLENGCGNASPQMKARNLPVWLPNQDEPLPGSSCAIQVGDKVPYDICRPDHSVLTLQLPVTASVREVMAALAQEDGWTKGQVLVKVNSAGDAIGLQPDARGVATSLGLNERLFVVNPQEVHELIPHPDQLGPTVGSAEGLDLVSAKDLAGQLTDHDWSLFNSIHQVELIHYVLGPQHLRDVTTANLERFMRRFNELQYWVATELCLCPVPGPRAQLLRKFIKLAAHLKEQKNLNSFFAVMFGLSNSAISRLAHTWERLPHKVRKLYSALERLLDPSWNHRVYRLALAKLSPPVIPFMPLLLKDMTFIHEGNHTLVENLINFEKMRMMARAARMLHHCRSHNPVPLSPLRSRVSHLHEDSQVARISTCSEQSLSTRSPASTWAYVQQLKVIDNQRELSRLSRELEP

SMILES | Potency [1] | Potency [2] | Potency [3] | Potency [4]
O=[N+]([O-])c1ccc(Nc2ccccc2-c2ccccc2)c2nonc12 | inactive | 20.9 µM (active) | 20.9 µM (active) | –
CCN(CCO)CCCOc1ccc2c(Nc3cc(CC(=O)Nc4cccc(F)c4)[nH]n3)ncnc2c1 | inactive | 5.9 µM (active) | 0.132 µM (active) | –
C#CCN(C)CC1=Cc2ccccc2Oc2ccccc21 | inactive | inactive | inactive | –
CC1=C[C@@H]2[C@@H]([C@@H](O)C[C@@]3(C)[C@H]2C[C@@H](C)[C@]3(O)C(=O)CO)[C@@]2(C)Cc3cnn(-c4ccccc4)c3C=C12 | inactive | 3.32 µM (active) | 0.0026 µM (active) | –
CN(C)CCN(C)C(=O)c1ccc(NC(=O)Nc2ccc(-c3nc(N4CCOCC4)c4ccn(CC(F)(F)F)c4n3)cc2)cc1 | inactive | 0.0209 µM (active) | 0.0186 µM (active) | –
O=C1C(c2c(O)[nH]c3ccccc23)=Nc2ccccc21 | inactive | 8.93 µM (active) and inactive | 2.24 µM (active) and inactive | –
NC(=O)c1noc([C@H](CCCC2CCCCC2)CC(=O)NO)n1 | inactive | 1.86 µM (active) | 1.66 µM (active) | –
CC(C)[C@H](O)C(=O)N[C@@H](C)C(=O)N[C@@H]1C(=O)N(C)CCc2ccccc21 | inactive | inactive | inactive | –
O=c1cc(-c2ccc(O)c(O)c2)oc2cc(O)cc(O)c12 | – | – | – | 6.27 µM (active) and 5.77 µM (active) and 7.57 µM (active)
O=C(Nc1ncc(SCCN2CCCC2)s1)[C@]1(c2ccc(S(=O)(=O)C3CC3)cc2)C[C@@H]1C1CCCCC1 | – | 20.6 µM (active) | 14.6 µM (active) | –
N#Cc1c(N(CC(=O)O)CC(=O)O)sc(C(=O)O)c1CC(=O)O | – | inactive | inactive | –
CN(C)CCCNC(=O)c1ccc(-c2cc(O)c3ncccc3c2)cc1 | – | 9.2 µM (active) and 10.5 µM (active) | 10.3 µM (active) and 9.34 µM (active) | –
